Shn3 inh set2: reduces Shn3 3'UTR luciferase signal in osteoblasts; Clone20 osteoblast Shn3 3'UTR firefly luciferase, 24 h; inhibition, % at 12.5 µM; 360,000 compounds, 0.52% hits; AID 588674;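 active means mean inhibition of at least 75% with every replicate also reaching 75%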;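 further: 0% = median of neutral control wells and 100% = pilot-screen positive control compound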
Jurkat NFkB inh: lowers PMA/ionomycin-induced NF-kB signal in Jurkat cells; 330,000 compounds, 0.53% hits; PMA/ionomycin-induced NF-kB luciferase reporter, luminescence; inhibition, % at 4 µM; in the data active means inhibition above about 50%
Beta apoptosis: blocks beta cell apoptosis; INS-1E cytokine-induced death, ATP luminescence, 48 h; percent of positive-control rescue, neutral wells zero; protection from apoptosis, % (no concentration beside the values); 300,000 compounds, 0.8% hits; AID 435005;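 active means Every replicate reaches about 75%, or at least half do and their mean reaches it too, limit read from the data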;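 further: 0% = cytokine-treated negative control wells and 100% = positive control rescue; higher means more ATP so stronger rescue from cytokine killing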
697 NFkB inh: lowers PMA/ionomycin-induced NF-kB signal in 697 B cells; 697 B-cell NF-kB luciferase reporter, 16 h; inhibition, % at 4 µM; 330,000 compounds, 0.33% hits; AID 435022; in the data active means inhibition above about 35%
Calb FLC: affects C. albicans growth with fluconazole; C. albicans CaCi-2 (fluconazole-resistant clinical isolate) + fluconazole, Alamar Blue growth, 48 h; growth inhibition, % (concentration not given with the values); 300,000 compounds, 0.57% hits; AID 1979;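 active means growth inhibition above about 58% in most replicates, limit read from the data, passing the limit was not always enough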;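 further: all wells also contain fluconazole at 8 µg/ml as a sub-toxic cotreatment; 0% = median of DMSO wells and 100% = median of geldanamycin control wells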
Jurkat NFkB conf: inhibitors of the PMA/ionomycin-induced NF-kB reporter in Jurkat cells, retest | shares compounds with Jurkat NFkB inh | Jurkat NF-kB luciferase, 16 h | inhibition, % at 4 µM | 2,700 compounds, 27% hits | AID 435020;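 active means inhibition reaching about 45% at 4 µM in either replicate, limit read from the data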;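 further: plate controls were PMA/ionomycin stimulated DMSO wells for no effect and unstimulated DMSO wells for full effect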
Numbers without * were called inactive; ? = inconclusive; / = no result given. This is a sample that favours compounds with a hit; in the whole collection about 2% have one here.

SMILES | Shn3 inh set2 | Jurkat NFkB inh | Beta apoptosis | 697 NFkB inh | Calb FLC | Jurkat NFkB conf
O=C(COC(=O)CNS(=O)(=O)/C=C/c1ccccc1)Nc1cc(S(=O)(=O)N2CCCCC2)ccc1Cl | 0 | 0 | -5 | -3 | -4 | /
O=C1/C(=C/c2ccc(N3CCOCC3)o2)SC(=Nc2ccccc2)N1CCc1c[nH]c2ccccc12 | 97* | 91* | 101* | -38 | 1 | 38
Cc1ccc2nc(-c3ccc(NC(=S)NC(=O)C(C)C)cc3)sc2c1 | -56 | -103 | 4 | -224 | -6 | /
COc1ccc(-n2nnnc2/C=C\Nc2ccccc2C(=O)c2ccccc2)cc1 | -14 | 53* | 19 | -27 | -3 | 9
CCOCCCNC(=O)c1cc2c(=O)n3cccc(C)c3nc2n1C | -2 | 58* | 8 | -12 | 4 | 44
C=C1CCN([C@@H](CC(C)C)C(=O)NCc2ccco2)S(=O)(=O)c2ccccc21 | 27 | 10 | -1 | 4 | -3 | /
COc1ccc2nc3oc(C(=O)NC4CCN(Cc5ccccc5)CC4)cc3cc2c1 | -5 | 63* | / | -38 | / | 22
O=CN1CCN(C(=O)CC(c2ccccc2)c2cc(Br)ccc2O)CC1 (stereo unspecified) | 12 | 3 | / | -1 | 0 | /
CC(C)(C)c1ccc(/C=C/C(=O)NC2=NCCS2)cc1 | -2 | -161 | / | -204 | 7 | -80
COc1ccc(/C=N/NC(=S)Nc2ccccc2[N+](=O)[O-])cc1O | -22 | / | -2 | / | 9 | /
CCCCCCCCCCC[N+](C)(C)CC/C=C1/c2ccccc2Sc2ccc(Cl)cc21 | 92* | 5 | 98* | 3 | 84* | /
CC(C)c1ccc(NC(=O)C2(C)Cc3c(-c4ccccc4)ccnc3O2)cc1 (stereo unspecified) | 5 | / | / | / | / | /
O=C(CNC(=O)c1ccccc1)Oc1cccc(Cl)c1 | -35 | 8 | -6 | -1 | -7 | /
Cc1ccc(COc2ccc(C)nc2[N+](=O)[O-])cc1 | -46 | -151 | 2 | -155 | -4 | -85
Cc1ccc(S(=O)(=O)c2ccc([N+](=O)[O-])cn2)cc1 | 95* | 39 | 105* | -55 | -6 | /
Cc1ccc2oc(/N=C(\N)NC(=O)C(C)(C)C)nc2c1 | / | 60* | 0 | -44 | 5 | 87*
COC(=O)c1ccc(COc2ccccc2/C=C(\C#N)C(=O)Nc2c(C)cccc2C)cc1 | -19 | -5 | 107* | -3 | -1 | /
CCc1ccc(CCC(=O)Nc2sc3c(c2C#N)CCCC3)o1 | 10 | 56* | -16 | 1 | -13 | 25
COc1ccc(CNC(=O)c2ccc(-n3ccnc3)c3ccoc23)cc1OC | 16 | / | / | / | / | /
c1ccc(CNc2nc(NCCc3ccncc3)c3sccc3n2)cc1 | 39 | / | / | / | / | /
O=C(Nc1nnc(C2CC2)o1)c1ccc(S(=O)(=O)N2CCCc3ccccc32)cc1 | 78 | 0 | 27 | -32 | ? | /
CCCc1cc(-c2ccc3c(c2)COc2c4ccccc4nn2-3)on1 | -36 | -201 | 8 | -238 | 14 | -94
CC(=O)O[C@H]1C(=O)[C@@]2(C)C([C@H](OC(=O)c3ccccc3)[C@]3(O)C[C@H](OC(=O)[C@H](O)[C@@H](NC(=O)c4ccccc4)c4ccccc4)C(C)=C1C3(C)C)[C@]1(OC(C)=O)CO[C@@H]1C[C@H]2O (stereo partly specified) | 12 | 67* | 23 | -35 | 3 | 70*
Cc1cc(C)c2[nH]c(O)c(N=NC(=S)NCC3CCCO3)c2c1 (stereo unspecified) | -13 | 8 | 3 | 21 | 24 | /
CN(CCNC(=O)CCCOc1cc(=O)n(C)c2ccccc12)Cc1ccccc1 | -18 | 14 | 7 | 17 | ? | /
SMILES | Shn3 inh set2 | Jurkat NFkB inh | Beta apoptosis | 697 NFkB inh | Calb FLC | Jurkat NFkB conf
CCC(=O)NC(c1cccs1)c1ccc2cccnc2c1O (stereo unspecified) | 79 | 63* | 107* | -41 | 101* | 47*
CCCCNC(=O)c1ccc(Cn2c(=S)[nH]c3c([nH]c4ccc(OC)cc43)c2=O)cc1 | 43 | -19 | 101* | -7 | -2 | /
O=S(=O)(Nc1cccc2cccnc12)c1ccccc1 | 79 | 101* | 29 | -14 | 0 | 19
CC(C)OC(=O)CSc1nc2cc3c(cc2cc1C#N)OCO3 | -57 | -148 | 6 | -45 | 1 | /
CC(C)NC(=O)c1cc(C2CCCCN2C(=O)c2cc(C(C)(C)C)nn2C)on1 (stereo unspecified) | 64 | / | / | / | / | /
Cc1ccc(CNC(=O)COc2ccc(C)nc2[N+](=O)[O-])cc1 | -18 | 87* | 1 | -29 | 5 | 0
C=CCn1c(SCc2c(C)noc2C)nc2ccccc2c1=O | -11 | 78* | 16 | 16 | 20 | 52*
Cc1cc(N2CCN(S(=O)(=O)c3ccc(Cl)cc3)CC2)c2ccccc2n1 | 35 | 16 | 81* | -80 | 1 | /
O=C(Nc1nc2c(s1)CCCC2)c1ccc2ncsc2c1 | -30 | -183 | 14 | -224 | 0 | -86
O=C(Cn1ncc(Cl)c(Cl)c1=O)Nc1ccc2c(c1)OCO2 | 66 | -1 | -7 | -2 | / | /
O=C(Nc1ccc2[nH]c(=O)[nH]c2c1)c1ccc([N+](=O)[O-])o1 | 16 | 2 | -9 | 20 | / | /
CCOc1ccc(C(=O)Nc2cc(C)on2)cc1 | -20 | -110 | 1 | -82 | -2 | /
CCn1cc(C(=O)N[C@@H](CCSC)C(=O)NC(C)(C)CO)c(=O)c2cc3c(cc21)OCO3 | -4 | -2 | 1 | 23 | -9 | /
O=C(N/N=C/c1cccnc1)c1cc(-c2ccc(Cl)cc2)nc2ccccc12 | 14 | 4 | 7 | -7 | 23 | /
O=C(Cc1ccccc1)NCc1ccc(-n2cccc2)cc1 | 9 | 54* | 2 | -36 | 2 | 14
CCc1noc(C)c1C(=O)NNC(=O)c1ccc(N(CC)CC)cc1 | 7 | -2 | 3 | 5 | / | /
Oc1ccc(-c2csc(Nc3ncccn3)n2)cc1 | -72 | -159 | -12 | -208 | 2 | -59
O=C(Nc1ccc(N2CCOCC2)cc1)c1ccc(Cl)c(S(=O)(=O)N2CCCCC2)c1 | 85 | 51* | 38 | 27 | / | 57*
Cc1ccc(NC(=O)c2ccc(Cl)c(S(=O)(=O)N3CCCCC3)c2)nc1 | 17 | 5 | -21 | 5 | / | /
Cc1ccc(OCc2ccccc2Br)c([N+](=O)[O-])n1 | -20 | -5 | -1 | -5 | 7 | /
COc1ccc(C(=O)N/N=C/c2c[nH]c3ccccc23)cc1 | -16 | -52 | -3 | -62 | -10 | /
COC(=O)C1=C(C)NC2=C(C(=O)CC(c3cccs3)C2)C1c1ccsc1 (stereo unspecified) | 28 | / | 2 | / | ? | /
CSc1nc(Oc2ccc3ccccc3c2)c2sccc2n1 | 30 | 64* | 8 | -34 | 5 | 31
C/C(Cc1ccccc1)=N\NC(=O)c1ccccn1 | -4 | -2 | -4 | 9 | 31 | /
C(=N\Nc1nc2ccccc2s1)/c1ccccn1 | / | 84* | / | 22 | -3 | 73*
O=C(NCCc1ccc(Cl)cc1)c1ccc2c(c1)OCCO2 | -7 | -169 | / | -223 | 7 | -133
